These results are taken from PubChem BioAssay (NCI).

Structures are written as SMILES. Compounds without any hit were thinned out: in the full panel of roughly 83,000, 20% have a hit.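 Note: values are percent growth. 100 is the growth of untreated cells, values between 100 and 0 indicate rising inhibition; between -100 and 0 indicates cell death.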 A number with no mark means an inactive call. Calls of active or inactive are those of the source. Rule for the calls: active = growth percent below 10; inactive = the rest.

Common to all, as to assay: NCI-60 one-dose screen, 48 h (100 = growth as untreated, 0 = no growth, -100 = all killed)
For experiment [1], the system named is K-562 leukemia. Particulars: 10 µM unless noted.
Experiment [2] deals with MALME-3M melanoma. As to conditions: 10 µM unless noted.
Experiment [3] deals with MDA-MB-231 breast. Particulars: 10 µM unless noted.
Experiment [4] relates to RXF 393 renal. As to conditions: 10 µM unless noted.
In experiment [5] the test system is SF-268 CNS. Particulars: 10 µM unless noted.
In experiment [6] the test system is SF-295 CNS. As to conditions: 10 µM unless noted.
Experiment [7] concerns SF-539 CNS. Particulars: 10 µM unless noted.
Experiment [8] relates to UACC-257 melanoma. As to conditions: 10 µM unless noted.
Experiment [9] relates to M14 melanoma. As to conditions: 10 µM unless noted.
In experiment [10] the test system is HCT-15 colon. As to conditions: 10 µM unless noted.
Experiment [11] relates to HT29 colon. As to conditions: 10 µM unless noted.
Experiment [12] relates to SNB-75 CNS. Particulars: 10 µM unless noted.
Experiment [13] concerns SNB-19 CNS. As to conditions: 10 µM unless noted.
Experiment [14] has as its system U251 CNS. Particulars: 10 µM unless noted.
Experiment [15] has as its system PC-3 prostate. Particulars: 10 µM unless noted.
In experiment [16] the test system is SK-MEL-5 melanoma. Particulars: 10 µM unless noted.
Experiment [17] has as its system UACC-62 melanoma. Particulars: 10 µM unless noted.
The test system of experiment [18] is LOX IMVI melanoma. Particulars: 10 µM unless noted.
For experiment [19], the system named is SK-MEL-28 melanoma. As to conditions: 10 µM.
For experiment [20], the system named is SK-MEL-2 melanoma. Particulars: 10 µM unless noted.

With `CCCCNc1nc(NC(C)(C)C)nc(NC(C)(C)C)n1`, the growth in experiment [1] was 20.8%; in experiment [2] it was 87.3%; in experiment [3], 72%; in experiment [4], -7.69% (active); in [5], 91.7%; in [6] it was -19.5% (active). For the same compound, the growth in [7] was 51%; in experiment [8] it was 81%; in experiment [9], 57.5%; in [10] it was 57.6%; in [11] it was 15.2%; in [12] it was 59.8%. Further, the growth in experiment [13] was 63.7%; in experiment [14] it was 38%; in [15], 58.6%; in experiment [16] it was 50.7%; in experiment [17], 55.3%; in experiment [18], 56.8%. The growth in experiment [19] was 61.4%; in experiment [20], 64.1%.

On to `CCCCCCn1c(=N)n(CC(O)COc2cccc(C)c2)c2ccccc21` (stereo not given), for which the growth was -2.58% (active) in experiment [1]; -90.9% (active) in experiment [2]; -70.7% (active) in experiment [3]; -95.1% (active) in experiment [4]; -14.2% (active) in experiment [5]; -85.7% (active) in experiment [6]. Further, the growth is -86.4% (active) in experiment [7]; -87.8% (active) in [8]; -75.2% (active) in experiment [9]; -18.8% (active) in [10]; -46.2% (active) in experiment [11]; -92.1% (active) in experiment [12]. The growth was 12.6% in [13]; -75.7% (active) in experiment [14]; -11% (active) in [15]; -98.7% (active) in experiment [16]; -72.4% (active) in [17]; -86.3% (active) in experiment [18]. The growth in experiment [19] was -92.3% (active); in experiment [20], -79.7% (active).

For the compound `O=Cc1c(OCc2cnnn2CC(=O)Nc2ccc(Br)cc2)ccc2ccccc12`, the growth was 91.4% in [1]; 88.4% in experiment [2]; 84.4% in experiment [3]; 100% in experiment [4]; 92.7% in [5]; 88.9% in [6]. Moreover, the growth in experiment [7] was 96.3%; in [8], 87%; in experiment [9], 98.6%; in experiment [10] it was 80.4%; in experiment [11], 97.8%; in [12], 72.6%. Besides, the growth in experiment [13] is 90.4%; in [14], 90.4%; in [15], 90.2%; in experiment [16], 93.9%; in experiment [17], 68.4%; in [18] it was 79.5%. The figures for the growth in experiment [19] and in [20] were 99.9% and 102%, respectively.

As to `FC(F)(F)c1cccc(CNC2CCN(CCc3ccccc3)CC2)c1`, the growth in experiment [1] was 30.1%; in [2] it was 74.8%; in experiment [3], 66.5%; in [4], 84.1%; in experiment [5] it was 74.7%; in [6], 81.7%. For the same compound, the growth in experiment [7] was 93.5%; in [8], 87%; in [9] it was 49.2%; in [10] it was 86.8%; in experiment [11], 46.9%; in [12], 71.2%. Also, the growth in experiment [13] was 91.7%; in experiment [14] it was 77.4%; in [15], 25.2%; in experiment [16], 90%; in experiment [17], 86.4%; in experiment [18], 56%. Besides, the growth is 85.1% in experiment [19] and 91% in experiment [20].

On to `CN(C)c1ccc(/C=C/c2ccnc3c(O)cccc23)cc1`, for which the growth in experiment [1] was 5.89% (active); in [2], -2.62% (active); in experiment [3], 36.5%; in [4], 36.1%; in experiment [5] it was 12.5%; in experiment [6], -8% (active). Besides, the growth in experiment [7] is 2.91% (active); in experiment [8], -15.5% (active); in experiment [9] it was -22.5% (active); in experiment [10], 26.7%; in experiment [11], 98.6%; in experiment [12], 28.5%. In addition, the growth in experiment [13] is 26.4%; in experiment [14], 12%; in experiment [15], 32%; in experiment [16], 8.23% (active); in experiment [17], -27.6% (active); in experiment [18] it was 13.1%. For the same compound, the growth in experiment [19] was 29.1%; in [20] it was 11.8%.

As to `O=C1/C(=C/c2cccc(O)c2)COc2ccc(O)cc21`, the growth in experiment [1] was 7.52% (active); in experiment [2] it was 78.6%; in experiment [3], 103%; in experiment [4], 115%; in experiment [5], 90.3%; in experiment [6] it was 105%. In addition, the growth in experiment [7] was 92.3%; in [8], 93.3%; in [9], 85.3%; in experiment [10], 10.6%; in experiment [11], 72.7%; in [12], 96.4%. Besides, the growth was 80% in experiment [13]; 29.6% in experiment [14]; 72.7% in [15]; 86.9% in experiment [16]; 82.4% in experiment [17]; -57.1% (active) in experiment [18]. In addition, the values for the growth in [19] and in experiment [20] were 102% and 108%, respectively.

With `Cc1nc2ccccc2c(/C=C/c2ccccc2)c1C(=O)/C=C/c1ccc(Cl)cc1`, the growth in [1] was 5.19% (active); in experiment [2] it was 40.8%; in experiment [3], 8.28% (active); in experiment [4], -28.2% (active); in experiment [5] it was 44.6%; in [6], 29%. Further, the growth is 26.6% in experiment [7]; 29.9% in experiment [8]; 17.1% in experiment [9]; -13.2% (active) in experiment [10]; -8.66% (active) in experiment [11]; 57.8% in experiment [12]. Besides, the growth in experiment [13] was 13.6%; in experiment [14], -33.2% (active); in experiment [15] it was 33.9%; in [16] it was 32.4%; in experiment [17], 34.9%; in experiment [18], -90.3% (active). The growth is 19.2% in experiment [19] and 14.7% in [20].

With `COc1ccc(C)c2sc(N(Cc3cccnc3)C(=O)c3ccc(C#N)cc3)nc12`, the growth is 4.61% (active) in experiment [1]; -15.2% (active) in [2]; -4% (active) in experiment [3]; -31% (active) in [4]; 10.9% in [5]; -28.9% (active) in [6]. In addition, the growth is -26% (active) in [7]; -15.5% (active) in [8]; 4.95% (active) in experiment [9]; 17.5% in experiment [10]; 16% in experiment [11]; 15.4% in [12]. In addition, the growth is 12.4% in experiment [13]; 1.87% (active) in experiment [14]; 16% in experiment [15]; -62.2% (active) in experiment [16]; -33.3% (active) in experiment [17]; -7.23% (active) in [18]. Further, the growth was 15.9% in experiment [19] and 13.1% in experiment [20].
